# An excerpt weighted towards active compounds, which were near 16% of everything screened.
# uPA surface inh: qHTS for Inhibitors of Cell Surface uPA Generation | cell surface uPA generation assay, qHTS | Potency, µM (titrated, usually from 38.3 µM), without a hit: at the top dose activity change, negative = inhibition, most hits filed as inhibitors | 330,000 tested, 0.31% active | AID 540303, 2011; active means well fitted inhibition curve with a large enough effect; inconclusive means small, poorly fitted or top-dose-only effect; inactive means no such curve, though single readings can be large or run the other way; tested in mouse RAW 264.7 cells; further: potency means the concentration at half of the fitted maximal effect; on the % scale 0 is the no-effect control and ±100 the full control effect; nearly all actives have a fitted effect of over 55% in size
# TDP1 cell noCPT: qHTS for Inhibitors of human tyrosyl-DNA phosphodiesterase 1 (TDP1): qHTS in cells in absence of CPT; DT40 Tdp1-/- hTDP1 cells, no CPT, ATP luminescence, 48 h; Potency, µM (top dose mostly 46.2 µM), for inactives: at the highest dose activity change, negative = growth inhibition, usual class: inhibitors; 420,000 tested, 15% active; AID 686978, 2013; further: potency means the concentration at half of the fitted maximal effect; on the % scale 0 is the no-effect control and ±100 the full control effect; nearly all actives have a fitted effect of over 55% in size
#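 DT40 Tdp1-/-;hTDP1 cells, no CPT (DMSO vehicle only), 400 cells/well; compounds pin-transferred; ≥48 hr, 37 °C; CellTiter-Glo 30 min RT dark, luminescence read.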
# TDP1 block: qHTS Assay for Inhibitors of Tyrosyl-DNA Phosphodiesterase (TDP1); Tyrosyl-DNA phosphodiesterase 1 (Homo sapiens), Q9NUW8; recombinant TDP1, AlphaScreen DNA substrate cleavage; Potency, µM (titrated, usually from 130 µM), for the others: at the highest dose activity change, negative = inhibition, hits mostly inhibitors; 350,000 tested, 0.28% active; AID 485290, 2010; further: potency means the concentration at half of the fitted maximal effect; on the % scale 0 is the no-effect control and ±100 the full control effect; nearly all actives have a fitted effect of over 40% in size
# Target sequence (Q9NUW8 whole entry, looked up): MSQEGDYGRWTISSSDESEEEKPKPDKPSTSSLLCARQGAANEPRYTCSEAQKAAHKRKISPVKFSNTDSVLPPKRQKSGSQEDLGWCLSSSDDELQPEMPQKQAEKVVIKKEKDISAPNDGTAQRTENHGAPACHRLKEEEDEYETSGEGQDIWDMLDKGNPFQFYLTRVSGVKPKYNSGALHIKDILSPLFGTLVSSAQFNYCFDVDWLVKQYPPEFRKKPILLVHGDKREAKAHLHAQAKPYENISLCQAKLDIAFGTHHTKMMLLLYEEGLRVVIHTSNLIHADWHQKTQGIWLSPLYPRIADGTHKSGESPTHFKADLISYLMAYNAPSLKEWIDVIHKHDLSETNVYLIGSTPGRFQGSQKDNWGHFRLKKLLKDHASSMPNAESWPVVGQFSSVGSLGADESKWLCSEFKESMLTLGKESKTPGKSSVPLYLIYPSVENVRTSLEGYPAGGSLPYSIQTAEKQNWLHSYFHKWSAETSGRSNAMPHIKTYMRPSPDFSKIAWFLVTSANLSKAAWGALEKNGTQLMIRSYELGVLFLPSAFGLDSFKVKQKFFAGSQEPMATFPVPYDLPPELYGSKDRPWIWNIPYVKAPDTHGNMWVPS
#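 Tdp1 1 nM final; 15 min RT w/ cpd; substrate 15 nM, 5 min; beads 10 ug/ml, 10 min; AlphaScreen read. Neg ctrl: no enzyme.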
# DT40 TDP1 CPT: qHTS for Inhibitors of human tyrosyl-DNA phosphodiesterase 1 (TDP1): qHTS in cells in presence of CPT | chicken DT40 Tdp1-/-;hTDP1 cells + 20 nM CPT, ATP luminescence, 48 h | Potency, µM (top dose mostly 46.2 µM), inactives show at the top dose activity change, negative = growth inhibition, actives largely listed as inhibitors | 420,000 tested, 12% active | AID 686979, 2013; further: potency means the concentration at half of the fitted maximal effect; on the % scale 0 is the no-effect control and ±100 the full control effect; nearly all actives have a fitted effect of over 55% in size
#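 Cell growth measured by CellTiter-Glo luminescence after a minimum 48 h, 37 C compound exposure with 20 nM CPT in Tdp1-knockout DT40 cells stably expressing hTDP1, seeded 400/well; qHTS titration format.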
# miR-21 reporter: qHTS Assay for Modulators of miRNAs and/orActivators of miR-21; 340,000 tested, under 10 active; AID 2288, 2010; HeLa miR-21 FLuc reporter, luciferase, 48 h; Potency, µM (titrated, usually from 38.3 µM), for the others: at the highest dose activity change, positive = activation, usual class: activators;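 further: % of control where 0% means no effect; miR-21 action dims this reporter so a rising signal means less miR-21 action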
#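 Using DMEM plus 10% FBS, HeLa miR-21-FLuc cells are incubated with test compounds (final up to about 40uM) for 48 hours; firefly luciferase signal is then imaged following reagent-mediated lysis.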
# * marks the source's active call; other numbers are inactive results; ? = inconclusive; . = no result given; [ ] = another dose, or the depositor's remark. Unless noted, the call rests on the fitted dose curve; in most records, active means well fitted curve in the direction sought with a large enough effect; inconclusive means small, poorly fitted or top-dose-only effect, or another doubt; inactive means no such curve, though single readings can be large; an effect the other way counts as inactive or inconclusive.
SMILES,uPA surface inh,TDP1 cell noCPT,TDP1 block,DT40 TDP1 CPT,miR-21 reporter
Cc1ccc(S(=O)(=O)CCC(=O)NCCN2C(=O)S/C(=C/c3ccc(F)cc3)C2=O)cc1,-5.3%,18.4µM*,5.4%,23.1µM*,-19.7%
CC(OC(=O)c1ccccc1NCCO)C(=O)NC1CCCCC1C (centres undefined),5.6%,-24.4%,-4.8%,-19.8%,.
CCOC(=O)[C@]12CCC=C1N(Cc1ccc(Cl)cc1Cl)C(=O)[C@H](CC(=O)NCCCOC)C2,.,16.4µM*,.,?,.
COc1ccc(N(C)S(=O)(=O)c2cccc(C(=O)NC3CCC(C)CC3)c2)cc1 (centres undefined),4.7%,16.4µM*,2.6%,?,-8.3%
O=C(CCCn1ccc2cc(S(=O)(=O)N3CCCC3)ccc21)NCc1ccc(Cl)cc1,.,2.31µM*,5.6%,4.61µM*,?
Cc1ccn2c(=O)cc(COc3ccc(NC(=O)COc4ccc(Cl)cc4)cc3)nc2c1,.,-1.1%,2.7%,-2.2%,-1.2%
CCCCNC(=O)C[C@@H]1C[C@@]2(C(=O)OCC)CCC=C2N(Cc2ccc(Cl)cc2Cl)C1=O,.,16.4µM*,.,?,.
CN(C)c1ccc(/C=N/NC(=O)CN(c2cccc(Cl)c2)S(C)(=O)=O)cc1Br,-2.8%,16.4µM*,4.9%,25.9µM*,6.1%
COCCOC(=O)C1=C(C)NC(C)=C(C(=O)OC/C=C/c2ccccc2)C1c1cccc([N+](=O)[O-])c1 (centres undefined),.,?,12.1%,?,.
COc1ccccc1NS(=O)(=O)c1cccc(NC(=O)c2sc3ccccc3c2Cl)c1,-0.4%,?,2.6%,?,21.3%
CCOCCCNC(=O)c1cc2c(=O)n3cccc(C)c3nc2n1C,?,0.82µM*,0.0%,0.581µM*,16.2%
Cc1nn2c(=O)cc(COC(=O)c3cccc(NC(=O)COc4ccccc4C)c3)nc2s1,.,20.6µM*,1.2%,18.4µM*,-32.8%
CCOC(=O)N1CCC(NC(=O)CS(=O)(=O)Cc2nc(-c3cccc(Cl)c3)oc2C)CC1,-11.6%,-22.3%,0.5%,-12.9%,0.4%
COc1ccc(NC(=S)N2CCC(Cc3ccccc3)CC2)cc1,-9.0%,5.17µM*,5.5%,10.3µM*,-0.3%
CCN(CC(=O)NCC1CCCO1)S(=O)(=O)c1ccc2ccccc2c1 (centres undefined),-9.2%,-1.4%,.,20.1%,2.0%
Cc1ccc(C2=NS(=O)(=O)N(C)C(C(=O)Nc3ccc(F)cc3F)=C2)cc1,-13.7%,?,.,20.6µM*,1.7%
Cc1cc(C(=O)CSc2nncs2)c(C)n1-c1c(C)n(C)n(-c2ccccc2)c1=O,0.6%,-2.4%,3.0%,3.4%,-1.6%
O=c1cc2ncc(-c3[nH]ncc3[N+](=O)[O-])cn2[nH]1,-4.9%,17.5%,3.1%,2.2%,6.6%
COC(=O)[C@@H](NC(=O)Nc1ccc(S(N)(=O)=O)cc1)C(C)C,2.3%,-29.0%,1.3%,-8.5%,-0.3%
COc1ccc(NC(=O)/C=C/c2cc(OC)c(OC)c(OC)c2)cn1,-0.1%,14.1%,4.6%,-0.5%,21.6%
CC(CC(=O)N(CCC1=CCCCC1)c1c(N)n(Cc2ccccc2)c(=O)[nH]c1=O)c1ccccc1 (centres undefined),-1.2%,16.4µM*,.,25.9µM*,.
COc1ccc(-n2ncc3c(NCCC4=CCCCC4)ncnc32)cc1,.,?,5.2%,16.4µM*,-37.6%
O=C(CCc1ccccc1O)NC1CCCc2ccccc21 (centres undefined),1.9%,?,.,-0.5%,-6.3%
O=c1oc2cc(OCc3c(F)cccc3Cl)ccc2cc1-c1ccccn1,6.0%,?,5.2%,?,-3.7%
CC(=O)Nc1ccc(-c2ccnc3c2CC(C)(C(=O)Nc2ccc(Cl)cc2)O3)cc1 (centres undefined),.,-24.1%,.,?,.
Cc1ccc(C(=O)c2cn(CC(=O)NCc3ccccc3Cl)c3nc(C)ccc3c2=O)cc1,.,?,3.2%,?,0.7%
N#CC1=C(N)OC2=C(CCc3ccccc32)C1c1ccccc1Cl (centres undefined),-7.4%,4.61µM*,7.9%,4.61µM*,6.1%
